The values that follow come from PubChem BioAssay (Tox21).

A short description of assay [1]: qHTS assay to identify small molecule antagonists of the thyroid receptor (TR) signaling pathway - cell viability counter screen (AID 743064). Further: nearly all actives have a fitted effect of over 50% in size. Further: potency means the concentration at half of the fitted maximal effect. Put shortly: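 GH3.TRE-Luc rat pituitary cells dosed after 4 hr plating, co-stimulated with T3 at 1 nM final, incubated 23.5 h at 37 C. Viability measured in the same wells by CellTiter-Fluor fluorescence after 30 min further at 37 C.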
A general note: In qHTS, concentration-response curves come from the screen itself.

The target in assay [2] is Estrogen receptor (Homo sapiens) (UniProt P03372). Description: qHTS assay to identify small molecule antagonists of the estrogen receptor alpha (ER-alpha) signaling pathway (AID 743069; active means well fitted curve in the direction sought with a large enough effect in the signal ratio in the repeat runs, not every such curve was filed as active; inconclusive means weak or mixed curves, or effect the other way; inactive means no such curve, though single readings can be large or run the other way; the % refers to the signal ratio). A digest of the protocol: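 A 17beta-estradiol challenge was applied right after compound transfer to ER-alpha-UAS-bla HEK293 cells previously kept in charcoal-stripped serum. Plates stood 18 hr at 37C and 5% CO2; fluorescence was read following 2 hr FRET substrate loading at room temperature.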
Estrogen receptor (Homo sapiens), sequence (P03372 whole entry, looked up): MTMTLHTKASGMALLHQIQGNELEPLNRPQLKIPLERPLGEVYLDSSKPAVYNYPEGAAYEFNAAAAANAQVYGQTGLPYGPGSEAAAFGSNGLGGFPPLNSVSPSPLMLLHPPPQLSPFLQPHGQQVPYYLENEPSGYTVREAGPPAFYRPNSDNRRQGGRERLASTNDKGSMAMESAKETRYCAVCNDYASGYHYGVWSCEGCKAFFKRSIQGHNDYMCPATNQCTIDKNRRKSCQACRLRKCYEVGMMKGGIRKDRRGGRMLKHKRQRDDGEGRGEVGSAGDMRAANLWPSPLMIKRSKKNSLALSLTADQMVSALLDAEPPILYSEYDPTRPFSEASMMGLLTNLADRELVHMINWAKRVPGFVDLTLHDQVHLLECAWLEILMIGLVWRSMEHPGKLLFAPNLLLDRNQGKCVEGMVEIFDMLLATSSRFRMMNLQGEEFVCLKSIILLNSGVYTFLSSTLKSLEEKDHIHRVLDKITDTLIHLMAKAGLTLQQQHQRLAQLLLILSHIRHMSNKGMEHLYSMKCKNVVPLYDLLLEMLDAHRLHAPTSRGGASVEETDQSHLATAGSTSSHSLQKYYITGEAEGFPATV

Assay [3] shares this target. Description: qHTS assay to identify small molecule agonists of the estrogen receptor alpha (ER-alpha) signaling pathway (AID 743075; calls by dose curve;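 further: HEK293 GripTite cells with ER-alpha and UAS-driven beta-lactamase reporter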; further: potency means the concentration at half of the fitted maximal effect).
Assay [4] shares this target. Description: qHTS assay to identify small molecule agonists of the estrogen receptor alpha (ER-alpha) signaling pathway using the BG1 cell line (AID 743079). Further: nearly all actives have a fitted effect of over 20% in size. Further: potency means the concentration at half of the fitted maximal effect. As to conditions: BG1Luc4E2 cells, ERE-luciferase agonist, 22 h; activation: at 70.3 µM (top of the series).
Assay [5] can be described thus: qHTS assay to identify small molecule antagonists of the estrogen receptor alpha (ER-alpha) signaling pathway using the BG1 cell line (AID 743080; calls by dose curve; further: nearly all actives have a fitted effect of over 25% in size; further: potency means the concentration at half of the fitted maximal effect). A digest of the protocol:
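Antagonist mode: compounds in DMSO were pinned onto BG1-Luc-4E2 cells alongside 17beta-estradiol agonist, incubated 21.5 h, and ERE-driven luciferase measured with ONE-Glo. Cytotoxicity was multiplexed using CellTiter-Fluor fluorescence.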

Assay [6] can be described thus: qHTS assay to identify small molecule antagonists of the estrogen receptor alpha (ER-alpha) signaling pathway using the BG1 cell line - cell viability counter screen (AID 743081).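 Further: compound given together with 17beta-estradiol as the ER stimulus; nearly all actives have a fitted effect of over 45% in size.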
The target in assay [7] is Aromatase (Homo sapiens) (UniProt P11511). Description: qHTS assay to identify aromatase inhibitors (AID 743083). Further: nearly all actives have a fitted effect of over 55% in size. Further: potency means the concentration at half of the fitted maximal effect.
Aromatase (Homo sapiens), sequence (P11511 whole entry, looked up): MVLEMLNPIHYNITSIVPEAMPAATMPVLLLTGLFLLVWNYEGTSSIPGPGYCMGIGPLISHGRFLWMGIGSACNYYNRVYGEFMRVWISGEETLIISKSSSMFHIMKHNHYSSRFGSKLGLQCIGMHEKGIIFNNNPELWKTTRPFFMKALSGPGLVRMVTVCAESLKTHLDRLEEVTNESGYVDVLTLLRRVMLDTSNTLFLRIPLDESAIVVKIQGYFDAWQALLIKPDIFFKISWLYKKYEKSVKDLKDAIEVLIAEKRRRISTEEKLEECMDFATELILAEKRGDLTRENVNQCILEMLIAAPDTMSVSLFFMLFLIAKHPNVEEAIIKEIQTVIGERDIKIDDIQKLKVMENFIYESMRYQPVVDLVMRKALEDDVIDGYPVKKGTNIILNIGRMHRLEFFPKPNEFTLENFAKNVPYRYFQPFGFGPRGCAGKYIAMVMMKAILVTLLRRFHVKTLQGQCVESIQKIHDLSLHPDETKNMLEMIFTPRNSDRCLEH
A short description of assay [8]: qHTS assay to identify small molecule antagonists of the thyroid receptor (TR) signaling pathway (AID 743065). Further: nearly all actives have a fitted effect of over 55% in size. Further: potency means the concentration at half of the fitted maximal effect. Put shortly:
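GH3.TRE-Luc rat pituitary cells carrying two TR response elements driving luciferase were plated for 4 h, given compound plus 1 nM T3 (final), and incubated 23.5 h at 37 C. ONE-Glo luminescence measured reporter inhibition; CellTiter-Fluor fluorescence tracked cytotoxicity.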

Assay [9] has as its system thyroid hormone receptor (rat, GH3 cells). Nature of the assay: qHTS assay to identify small molecule agonists of the thyroid receptor (TR) signaling pathway (AID 743066; calls by dose curve).
Assay [10] is described as follows: qHTS assay to identify small molecule antagonists of the estrogen receptor alpha (ER-alpha) signaling pathway - cell viability counter screen (AID 743074; calls by dose curve;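 further: HEK293 cells carrying ER-alpha-UAS-bla reporter stimulated with 17beta-estradiol; nearly all actives have a fitted effect of over 45% in size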).

SMILES strings stand for the structures. The source made the active and inactive calls. Unless noted, the call rests on the fitted dose curve; in most records, active means well fitted curve in the direction sought with a large enough effect in the repeat runs; inconclusive means weak or mixed curves; inactive means no such curve, though single readings can be large; an effect the other way counts as inactive or inconclusive.

For `CCCCCCCCCCCCCCCC(=O)OC[C@@H](O)[C@H]1OC[C@H](O)[C@H]1O`, the Potency result in assay [1], in [2], in assay [3], in assay [4], in assay [5] and in [6] was “inactive” throughout. Also, in [7], the Potency entry is “inactive”.
For `C=C[C@]1(C)C[C@@H](OC(=O)CO)[C@]2(C)[C@H](C)CC[C@]3(CCC(=O)[C@H]32)[C@@H](C)[C@@H]1O`, the Potency entry in [1], in assay [2], in assay [3], in assay [4], in assay [5] and in [7] was “inactive” in each case.
Regarding `O=C(OC[C@H]1O[C@](O)(COC(=O)c2cccnc2)[C@@H](OC(=O)c2cccnc2)[C@@H]1OC(=O)c1cccnc1)c1cccnc1`, the Potency result in [8], in assay [9], in [2], in assay [10], in [3] and in assay [4] was “inactive” each time. For the same compound, the Potency entry in assay [5], in [6] and in assay [7] was “inactive” each time.
With `OCCO[C@@H]1[C@@H](O)[C@H](O)[C@@H](CO)O[C@@H]1O`, the Potency entry in assay [1], in [10], in assay [3], in assay [4], in [6] and in assay [7] was “inactive” throughout.
In the case of `COc1ccc2c(c1)OC(C)(C)C(c1ccccc1)C2c1ccc(OCCN2CCCC2)cc1` (stereo not drawn), the Potency in assay [1] is 10.6 µM (active). Moreover, the Potency entry in assay [4], in assay [5] and in [6] was “inactive” throughout.
As to `CN[C@@H]1[C@H](O[C@H]2[C@H](O[C@H]3[C@H](O)[C@@H](O)[C@H](N=C(N)N)[C@@H](O)[C@@H]3N=C(N)N)O[C@@H](C)[C@]2(O)C=O)O[C@@H](CO)[C@H](O)[C@H]1O`, the Potency result in assay [8], in assay [9], in assay [2], in assay [10], in assay [3] and in [4] was “inactive” in each case. In addition, the Potency result in assay [5], in assay [6] and in [7] was “inactive” in each case.
As to `C#C[C@]1(O)CC[C@H]2[C@@H]3CCC4=CC(=O)CC[C@@H]4[C@H]3C(=C)C[C@@]21CC`, the Potency entry in [1], in assay [10] and in assay [7] was “inactive” in each case. Further, the Potency was 2.39 µM [inconclusive] (active) in assay [3] and 1.88 µM (active) in assay [4].
As for `CCC(=O)OCC(=O)[C@@]1(OC(=O)CC)[C@H](C)C[C@H]2[C@@H]3CCC4=CC(=O)C=C[C@]4(C)[C@@]3(F)[C@@H](O)C[C@@]21C`, the Potency result in assay [1], in assay [10], in [4], in [6] and in [7] was “inactive” throughout.
In the case of `CCCCc1cc2c(=O)c(C(=O)OC)c[nH]c2cc1OCc1ccccc1`, the Potency entry in [8], in assay [9], in [2], in [10], in assay [3] and in assay [4] was “inactive” throughout. Moreover, the Potency result in assay [5] and in assay [7] was “inactive” in each case.
Take `C[C@H](CCCC(C)(C)O)[C@H]1CC[C@H]2[C@@H]3CC=C4C[C@@H](O)CC[C@]4(C)[C@H]3CC[C@]12C`: the Potency entry in assay [1], in [10], in assay [6] and in [7] was “inactive” in each case.
Turning to `CCC(=O)c1ccc2c(c1)N(CCCN1CCN(CCO)CC1)c1ccccc1S2`, in assay [1], the Potency is 10.6 µM (active). Besides, the Potency result in assay [10], in assay [3], in assay [4] and in assay [5] was “inactive” each time.
Regarding `CC(C)Cc1ccc([C@@H](C)C(=O)NS(C)(=O)=O)cc1`, the Potency result in assay [8], in [9], in assay [2], in assay [10], in assay [3] and in assay [4] was “inactive” each time. For the same compound, the Potency result in assay [5], in [6] and in assay [7] was “inactive” each time.
Consider `CCCCOC(=O)C(=O)Nc1cccc(-c2nn[nH]n2)c1`, for which the Potency result in [1], in [10], in [3], in assay [4], in assay [5] and in assay [7] was “inactive” throughout.
`CCCCCCCCCCCCCCCCCC[N+](C)(C)CCC[Si](OC)(OC)OC`: the Potency entry in [8], in assay [9], in assay [2], in [10], in assay [5] and in [6] was “inactive” in each case. Besides, in [7], the Potency entry is “inactive”. Further, the results for the Potency in assay [3] and in assay [4] were 23.9 µM [activator] (active) and 5.96 µM (active), respectively.
In the case of `c1cnc2cc3c(cc2n1)[C@@H]1CNC[C@H]3C1`, the Potency entry in assay [8], in assay [9], in assay [2], in assay [10], in assay [3] and in assay [4] was “inactive” in each case. For the same compound, the Potency result in assay [5], in assay [6] and in assay [7] was “inactive” each time.
Take `CC1CS(=O)(=O)CCN1/N=C/c1ccc([N+](=O)[O-])o1` (stereo not drawn): the Potency result in [8], in [9], in assay [2], in assay [10], in assay [3] and in [4] was “inactive” throughout. The Potency entry in [5], in [6] and in [7] was “inactive” each time.
In the case of `CN(C)CCC=C1c2ccccc2C(C)(C)c2ccccc21`, the Potency in assay [1] is 13.3 µM (active). For the same compound, the Potency result in [2], in assay [4], in assay [5] and in assay [6] was “inactive” each time.
Regarding `O=C1C(=O)c2ncccc2-c2cccnc21`, the Potency in [8] is 1.68 µM (active); in [5], 5.96 µM (active); in [7], 23.7 µM (active). The Potency entry in [9], in assay [2], in assay [10], in [3] and in assay [6] was “inactive” throughout.
Consider `Nc1ncnc2c1ncn2CCOCP(=O)(O)O`, for which the Potency entry in assay [8], in [9], in [2], in assay [10], in assay [3] and in [4] was “inactive” in each case. Also, the Potency result in assay [5] and in assay [6] was “inactive” in each case.
With `CO/N=C(\C(=O)N[C@@H]1C(=O)N2C(C(=O)OCOC(=O)C(C)(C)C)=C(/C=C\c3scnc3C)CS[C@H]12)c1csc(N)n1`, the Potency entry in [8], in assay [9], in [2], in assay [10], in assay [3] and in assay [4] was “inactive” each time. In addition, the Potency result in assay [5], in assay [6] and in assay [7] was “inactive” each time.
Turning to `COCC(=O)Nc1cc(Sc2ccccc2)ccc1N=C(NC(=O)OC)NC(=O)OC`, the Potency in [8] is 23.7 µM (active). Moreover, the Potency entry in [9], in [2], in assay [10], in assay [3], in assay [4] and in assay [6] was “inactive” each time. The Potency entry in assay [7] was “inactive”.
